# Where two headings read alike, the source gives them in different places.
# How the values were obtained:
# Set-up in all cases: species or system human, MV4-11 + K-562 + COLO205 + SK-N-BE2 + OVCAR-8
# ACAD11 = settings: read-out: apparent Kd, n = 1
# FGFR1 = settings: read-out: apparent Kd, n = 1
# FRK = settings: read-out: apparent Kd, n = 1
# JAK1 = settings: read-out: apparent Kd, compound concentrations: 100 nM and 1000 nM (sheet 'Samples'), n = 1
# ULK3 = settings: read-out: apparent Kd, compound concentrations: 100 nM and 1000 nM (sheet 'Samples'), n = 1
# PRKCB = settings: read-out: apparent Kd, n = 1
# JAK2 = settings: read-out: apparent Kd, n = 1
# MAPKAPK2 = settings: read-out: apparent Kd, n = 1
# CDC7 = settings: read-out: apparent Kd; compound concentrations: 100 nM and 1000 nM (sheet 'Samples'), CATDS: 3.6033754639237303E-2; n = 1
# NLK = settings: read-out: apparent Kd, compound concentrations: 100 nM and 1000 nM (sheet 'Samples'), n = 1
# DJA1 = system: T1, DJA1; settings: read-out: apparent Kd; compound concentrations: 100 nM and 1000 nM (sheet 'Samples'), CATDS: 3.8361892236094597E-2; n = 1
# T1 construct: gene DNAJA1
# ATR = settings: read-out: apparent Kd, n = 1
# CDK5 = settings: read-out: apparent Kd, compound concentrations: 100 nM and 1000 nM (sheet 'Samples'), n = 1
# IRAK4 = settings: read-out: apparent Kd, n = 1
# MAP2K1 = settings: read-out: apparent Kd; compound concentrations: 100 nM and 1000 nM (sheet 'Samples'), CATDS: 3.7479108323340499E-3; n = 1
# MAP4K1 = settings: read-out: apparent Kd, n = 1
# PIK3CA = settings: read-out: apparent Kd; compound concentrations: 100 nM and 1000 nM (sheet 'Samples'), CATDS: 3.6748488763129201E-2; n = 1
# STK26 = settings: read-out: apparent Kd; compound concentrations:100 nM and 1000 nM (sheet 'Samples'); n = 1
# [1] = compound concentrations:100 nM and 1000 nM (sheet 'Samples')
smiles,measurement,setting,value
O=C1N=C(NCCc2ccc(Cl)cc2)S/C1=C\c1ccc2ncccc2c1 [RO4498479-000],potency estimated from few doses,"ACAD11; compound concentrations: 100 nM and 1000 nM (sheet 'Samples'), CATDS: 8.46933106207029E-3",852 nM
same,potency estimated from few doses,"FGFR1; compound concentrations: 100 nM and 1000 nM (sheet 'Samples'), CATDS: 8.1769993071202692E-3",946 nM
same,potency estimated from few doses,"FRK; compound concentrations: 100 nM and 1000 nM (sheet 'Samples'), CATDS: 1.0205973298365501E-2",530 nM
same,potency estimated from few doses,JAK1; CATDS: 7.5180270628035497E-3,1240 nM
same,potency estimated from few doses,ULK3; CATDS: 8.2720873677068606E-3,913 nM
CCn1c(-c2nonc2N)nc2c(C#CC(C)(C)O)nc(OCCN)cc21.CCn1c(-c2nonc2N)nc2c(C#CC(C)(C)O)nc(OCCN)cc21.Cl.Cl [GSK902056A],potency estimated from few doses,PRKCB; [1],1980 nM
Cl.NCc1ccc(-c2nc(-c3ccc(Cl)c(O)c3)c(-c3ccncc3)[nH]2)cc1 [SB-476429-A],potency estimated from few doses,JAK2; [1],347 nM
same,potency estimated from few doses,MAPKAPK2; [1],94.8 nM
CCn1c(-c2nonc2N)nc2c(-c3ccccc3)ncc(OCCCN)c21.CCn1c(-c2nonc2N)nc2c(-c3ccccc3)ncc(OCCCN)c21.O=C(O)C(F)(F)F.O=C(O)C(F)(F)F [GSK260205A],potency estimated from few doses,CDC7,714 nM
same,potency estimated from few doses,"MAPKAPK2; compound concentrations: 100 nM and 1000 nM (sheet 'Samples'), CATDS: 0.102958619201112",74.4 nM
same,potency estimated from few doses,NLK; CATDS: 6.7931350663373802E-2,162 nM
COc1cccc2c(-c3ccncc3)c(-c3ccc(F)cc3)nn12 [GW468513X],potency estimated from few doses,DJA1,1520 nM
same,potency estimated from few doses,"MAPKAPK2; compound concentrations: 100 nM and 1000 nM (sheet 'Samples'), CATDS: 0.11200666699730499",80.6 nM
Cl.Cl.NCC(C(=O)Nc1cc(Br)c(-c2ccnc3[nH]ccc23)s1)c1ccccc1.NCC(C(=O)Nc1cc(Br)c(-c2ccnc3[nH]ccc23)s1)c1ccccc1 (centres unmarked) [GSK1269851A],potency estimated from few doses,ACAD11; [1],1260 nM
same,potency estimated from few doses,ATR; [1],889 nM
same,potency estimated from few doses,FGFR1; [1],1730 nM
same,potency estimated from few doses,FRK; [1],846 nM
CN1C[C@@H]2Cn3c(c(C4=C(c5cn(C)c6ccccc56)C(=O)NC4=O)c4ccccc43)C[C@H]2C1.Cl [RO0320234-001],potency estimated from few doses,ATR; [1],438 nM
same,potency estimated from few doses,FRK; [1],290 nM
same,potency estimated from few doses,"PRKCB; compound concentrations: 100 nM and 1000 nM (sheet 'Samples'), CATDS: 3.7076657703329602E-2",28.4 nM
Cn1ncc2c(N)ncnc21 [SKF-18267],potency estimated from few doses,"ACAD11; compound concentrations: 100 nM and 1000 nM (sheet 'Samples'), CATDS: 4.0481268472205602E-3",1300 nM
same,potency estimated from few doses,"ATR; compound concentrations: 100 nM and 1000 nM (sheet 'Samples'), CATDS: 6.4256483449106902E-3",516 nM
same,potency estimated from few doses,CDK5; CATDS: 4.5442394594478004E-3,993 nM
same,potency estimated from few doses,"FGFR1; compound concentrations: 100 nM and 1000 nM (sheet 'Samples'), CATDS: 4.74692919335207E-3",905 nM
same,potency estimated from few doses,"FRK; compound concentrations: 100 nM and 1000 nM (sheet 'Samples'), CATDS: 7.1234836872725703E-3",436 nM
same,potency estimated from few doses,"IRAK4; compound concentrations: 100 nM and 1000 nM (sheet 'Samples'), CATDS: 3.8610933772381499E-3",1460 nM
same,potency estimated from few doses,JAK1; CATDS: 4.8033962123192799E-3,883 nM
same,potency estimated from few doses,"JAK2; compound concentrations: 100 nM and 1000 nM (sheet 'Samples'), CATDS: 4.4372825621257503E-3",1050 nM
same,potency estimated from few doses,MAP2K1,1590 nM
same,potency estimated from few doses,"MAP4K1; compound concentrations: 100 nM and 1000 nM (sheet 'Samples'), CATDS: 5.1468947283468203E-3",769 nM
same,potency estimated from few doses,"MAPKAPK2; compound concentrations: 100 nM and 1000 nM (sheet 'Samples'), CATDS: 4.1039976146892603E-3",1250 nM
same,potency estimated from few doses,PIK3CA,53.3 nM
same,potency estimated from few doses,"PRKCB; compound concentrations: 100 nM and 1000 nM (sheet 'Samples'), CATDS: 3.7264433576920599E-3",1610 nM
same,potency estimated from few doses,ULK3; CATDS: 5.6428686263863704E-3,647 nM
Cl.ON=C1CCc2cc(-c3nc(C4CCNCC4)[nH]c3-c3ccncc3)ccc21 [SB-614067-R],potency estimated from few doses,MAPKAPK2; [1],874 nM
Cc1ccc(Nc2ccnc(Nc3ccc4c(c3)CS(=O)(=O)C4)n2)cc1O.Cl [GW579362A],potency estimated from few doses,CDK5; CATDS: 3.4142296648309298E-2,844 nM
same,potency estimated from few doses,NLK; CATDS: 6.6652285634060698E-2,208 nM
same,potency estimated from few doses,ULK3; CATDS: 3.7183394564858599E-2,681 nM
CCOC(=O)N1CCC(n2cnc(-c3ccc(F)cc3)c2-c2ccnc(N)n2)CC1 [SB-219952],potency estimated from few doses,"ACAD11; compound concentrations: 100 nM and 1000 nM (sheet 'Samples'), CATDS: 8.6091938729062605E-3",1330 nM
same,potency estimated from few doses,"FGFR1; compound concentrations: 100 nM and 1000 nM (sheet 'Samples'), CATDS: 8.7030488552416706E-3",1280 nM
same,potency estimated from few doses,"FRK; compound concentrations: 100 nM and 1000 nM (sheet 'Samples'), CATDS: 9.3147950048740498E-3",1050 nM
same,potency estimated from few doses,"MAPKAPK2; compound concentrations: 100 nM and 1000 nM (sheet 'Samples'), CATDS: 4.5642459422858099E-2",60.7 nM
same,potency estimated from few doses,NLK; CATDS: 4.0230749785041403E-2,72.7 nM
same,potency estimated from few doses,ULK3; CATDS: 8.4106356024223894E-3,1430 nM
Cc1cccc2c(-c3ccncn3)c(-c3ccc(F)cc3)nn12 [GW515532X],potency estimated from few doses,"MAPKAPK2; compound concentrations: 100 nM and 1000 nM (sheet 'Samples'), CATDS: 0.245203674473806",1400 nM
CNC(=O)c1ccccc1Nc1nc(Nc2ccc(N3CCOCC3)cc2)ncc1Cl.Cl [GSK1576028A],potency estimated from few doses,FGFR1; [1],844 nM
same,potency estimated from few doses,IRAK4; [1],593 nM
same,potency estimated from few doses,MAP4K1; [1],387 nM
same,potency estimated from few doses,STK26,1360 nM
Fc1ccc(-c2c(-c3ccncc3)[nH]c3cccnc23)cc1 [RO1153853-000],potency estimated from few doses,"MAPKAPK2; compound concentrations: 100 nM and 1000 nM (sheet 'Samples'), CATDS: 8.5753103075807094E-2",373 nM

# Reference: article PMC11062922 (Nature Chemical Biology, 2023)
